Data from PubChem BioAssay AID1159580 (chemical genetic matrix, 2015).
Values joined by “and” are separate entries in the source; they are usually repeats but may differ in a detail not shown here. Identical values can stand only once. Screen size: about 5,500 compounds; about 2,000 (36%) were called active. Inconclusive results (about 18%) are left out. Cut-off read from the data, not from the text of the source: active = normalized growth mostly below about 0.91 (no sharp cut-off); inconclusive = no clear call, values can overlap the other calls; inactive = mostly above about 0.92. The list shows a part of the results.

Assay: chemical genetic growth profiling, strain panel (AID 1159580);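 note: tested at 20 µM; growth read once vehicle control cultures reached saturation at 30 °C; 1 = growth at the plate median or of vehicle wells; lower values mean less growth of the strain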
Details: S. cerevisiae deletion strains, growth OD

Measured: normalized growth

CC(=O)Oc1cc(OC(C)=O)c2c(c1)O[C@H](c1ccc(OC(C)=O)c(OC(C)=O)c1)[C@H](OC(C)=O)C2
inactive: locus YAL013W, strain DEP1, active compounds read low 1.01 | locus YAL021C, strain ccr4, active compounds read low 1 | locus YAL026C, strain drs2, active compounds read low 1.01 | locus YAL030W, strain snc1, active compounds read low 1 | locus YBL061C, strain skt5, active compounds read low 0.994 | locus YBR009C, strain hhf1, active compounds read low 0.965 | locus YBR021W, strain FUR4, active compounds read low 1 | locus YBR023C, strain chs3, active compounds read low 0.998 | locus YBR171W, strain sec66, active compounds read low 0.999 | locus YBR229C, strain ROT2, active compounds read low 1.01 | locus YBR231C, strain swc5, active compounds read low 1.01 | locus YBR279W, strain paf1, active compounds read low 0.985 | locus YCL011C, strain gbp2, active compounds read low 0.982 | locus YCL016C, strain dcc1, active compounds read low 0.971 | locus YCL029C, strain bik1, active compounds read low 1.02 | locus YCL061C, strain MRC1, active compounds read low 0.999 | locus YCL069W, strain vba3, active compounds read low 1 | locus YCR088W, strain abp1, active compounds read low 1 | locus YDL005C, strain med2, active compounds read low 1.01 | locus YDL035C, strain GPR1, active compounds read low 1.01 | locus YDL040C, strain nat1, active compounds read low 1 | locus YDL074C, strain BRE1, active compounds read low 1.01 | locus YDL101C, strain DUN1, active compounds read low 1.01 | locus YDL185W, strain tfp1, active compounds read low 1.03 | locus YDL192W, strain arf1, active compounds read low 1.02 | locus YDR001C, strain nth1, active compounds read low 0.999 | locus YDR069C, strain doa4, active compounds read low 1 | locus YDR101C, strain arx1, active compounds read low 1.02 | locus YDR137W, strain rgp1, active compounds read low 1.02 | locus YDR159W, strain sac3, active compounds read low 1.02 | locus YDR162C, strain NBP2, active compounds read low 1 | locus YDR195W, strain ref2 1.04 | locus YDR297W, strain sur2, active compounds read low 0.996 | locus YDR318W, strain mcm21, active compounds read low 1.03 | locus YDR334W, strain swr1, active compounds read low 1 | locus YDR335W, strain msn5, active compounds read low 1 | locus YDR388W, active compounds read low 1.03 | locus YDR392W, strain spt3, active compounds read low 0.964 | locus YDR502C, strain sam2, active compounds read low 1.02 | locus YEL003W, strain gim4, active compounds read low 1 | locus YEL037C, strain rad23, active compounds read low 1 | locus YEL061C, strain CIN8 (second series), active compounds read low 0.997 | locus YEL061C, strain CIN8, active compounds read low 1 | locus YER015W, strain faa2, active compounds read low 0.983 | locus YER016W, strain bim1, active compounds read low 1 | locus YER110C, active compounds read low 1.03 | locus YER111C, strain swi4, active compounds read low 0.995 | locus YER155C, strain BEM2 (second series), active compounds read low 1.05 | locus YER155C, strain BEM2, active compounds read low 0.999 | locus YER167W, strain BCK2, active compounds read low 1.02 | locus YFR010W, strain ubp6, active compounds read low 0.998 | locus YGL078C, strain dbp3, active compounds read low 1.02 | locus YGL086W, strain mad1, active compounds read low 0.997 | locus YGL167C, strain pmr1, active compounds read low 0.998 | locus YGL173C, strain kem1, active compounds read low 1 | locus YGL227W, strain vid30, active compounds read low 0.991 | locus YGL240W, strain doc1, active compounds read low 1.04 | locus YGL248W, strain PDE1, active compounds read low 1.01 | locus YGL253W, strain hxk2, active compounds read low 0.984 | locus YGR078C, strain PAC10, active compounds read low 1 | locus YGR135W, strain pre9, active compounds read low 1.02 | locus YGR252W, strain gcn5, active compounds read low 1.05 | locus YHR013C, strain ard1, active compounds read low 0.999 | locus YHR027C, strain rpn1, active compounds read low 0.999 | locus YHR030C, strain SLT2, active compounds read low 1.01 and 0.946 | locus YHR079C, strain IRE1 (second series), active compounds read low 1.03 | locus YHR079C, strain IRE1, active compounds read low 0.968 | locus YHR094C, strain hxt1, active compounds read low 1.02 | locus YHR129C, strain ARP1, active compounds read low 1.01 | locus YHR142W, strain chs7, active compounds read low 0.944 | locus YHR200W, strain rpn10, active compounds read low 1.03 | locus YIL066C, strain RNR3, active compounds read low 0.999 | locus YIL073C, strain SPO22, active compounds read low 1.1 | locus YIL125W, strain kgd1, active compounds read low 1.01 | locus YIR030C, strain dcg1, active compounds read low 1.03 | locus YJL092W, strain hpr5, active compounds read low 1 | locus YJL095W, strain BCK1 (second series), active compounds read low 0.99 | locus YJL095W, strain BCK1, active compounds read low 1 and 0.959 | locus YJL115W, strain asf1, active compounds read low 1 | locus YJL129C, strain trk1, active compounds read low 0.999 | locus YJL134W, strain LCB3, active compounds read low 1.01 | locus YJL154C, strain vps35, active compounds read low 1 | locus YJL164C, strain tpk1, active compounds read low 0.984 | locus YJL166W, strain qcr8, active compounds read low 1 | locus YJL168C, strain set2, active compounds read low 1.03 | locus YJL187C, strain SWE1 (second series), active compounds read low 1.01 | locus YJL187C, strain SWE1, active compounds read low 1.01 | locus YJR043C, strain POL32, active compounds read low 1.01 | locus YJR066W, strain TOR1, active compounds read low 0.935 | locus YJR075W, strain HOC1, active compounds read low 1.02 | locus YKL009W, strain mrt4, active compounds read low 1.02 | locus YKL068W, active compounds read low 1.01 | locus YKL085W, strain MDH1 (second series), active compounds read low 1.01 | locus YKL085W, strain MDH1, active compounds read low 1.01 | locus YKL160W, strain elf1, active compounds read low 1.01 | locus YKR001C, strain vps1, active compounds read low 1.02 | locus YKR026C, strain gcn3, active compounds read low 0.994 | locus YKR091W, strain srl3, active compounds read low 0.994 | locus YLL001W, strain dnm1, active compounds read low 0.985 | locus YLL026W, active compounds read low 0.999 | locus YLL041C, strain sdh2, active compounds read low 1.01 | locus YLR027C, strain aat2, active compounds read low 1.01 | locus YLR039C, strain RIC1, active compounds read low 1.09 | locus YLR058C, strain SHM2, active compounds read low 1.01 | locus YLR102C, strain apc9, active compounds read low 1.02 | locus YLR113W, strain HOG1, active compounds read low 0.94 | locus YLR221C, strain rsa3, active compounds read low 0.964 | locus YLR258W, strain gsy2, active compounds read low 0.979 | locus YLR262C, strain YPT6 (second series), active compounds read low 0.997 | locus YLR262C, strain YPT6, active compounds read low 1.12 | locus YLR268W, strain sec22, active compounds read low 1.04 | locus YLR320W, strain mms22, active compounds read low 0.984 | locus YLR330W, strain CHS5, active compounds read low 1.02 | locus YLR342W, strain FKS1 (second series), active compounds read low 1.01 | locus YLR342W, strain FKS1, active compounds read low 1 | locus YLR357W, strain rsc2, active compounds read low 1.01 | locus YLR370C, strain arc18, active compounds read low 0.979 | locus YLR371W, strain rom2, active compounds read low 1.03 | locus YLR384C, strain iki3, active compounds read low 1 | locus YLR418C, strain cdc73, active compounds read low 1.06 | locus YML016C, strain PPZ1, active compounds read low 1.01 | locus YML032C, strain rad52, active compounds read low 1.03 | locus YML120C, strain ndi1, active compounds read low 0.981 | locus YML124C, strain tub3, active compounds read low 1.02 | locus YMR058W, strain fet3, active compounds read low 1.01 | locus YMR078C, strain ctf18, active compounds read low 1.02 | locus YMR125W, strain sto1, active compounds read low 0.995 | locus YMR129W, active compounds read low 1 | locus YMR205C, strain PFK2, active compounds read low 0.992 | locus YMR223W, strain ubp8, active compounds read low 1.02 | locus YMR231W, strain pep5, active compounds read low 1.01 | locus YMR307W, strain GAS1, active compounds read low 1.01 | locus YNL067W, strain RPL9B, active compounds read low 1.02 | locus YNL071W, strain lat1, active compounds read low 1.01 | locus YNL183C, strain NPR1, active compounds read low 0.91 | locus YNL209W, strain ssb2, active compounds read low 0.996 | locus YNL233W, strain BNI4, active compounds read low 1.01 | locus YNL248C, strain rpa49, active compounds read low 1.03 | locus YNL250W, strain rad50, active compounds read low 1.03 | locus YNL271C, strain bni1, active compounds read low 1.02 | locus YNL298W, strain CLA4, active compounds read low 1.03 | locus YNL307C, strain MCK1, active compounds read low 1.07 | locus YNL322C, strain KRE1 (second series), active compounds read low 0.997 | locus YNR049C, strain mso1, active compounds read low 1 | locus YNR052C, strain pop2, active compounds read low 1.03 | locus YOL012C, strain htz1 0.664 | locus YOL147C, strain pex11, active compounds read low 1.02 | locus YOR001W, strain rrp6, active compounds read low 1.02 | locus YOR061W, strain CKA2, active compounds read low 1 | locus YOR069W, strain VPS5, active compounds read low 1.01 | locus YOR070C, strain gyp1, active compounds read low 0.997 | locus YOR080W, strain dia2, active compounds read low 1 | locus YOR083W, strain WHI5, active compounds read low 0.997 | locus YOR106W, strain vam3, active compounds read low 1.01 | locus YOR136W, strain idh2, active compounds read low 1.05 | locus YOR144C, strain elg1, active compounds read low 1.02 | locus YOR184W, strain ser1, active compounds read low 1.03 | locus YOR231W, strain MKK1, active compounds read low 0.965 | locus YOR265W, strain rbl2, active compounds read low 1.01 | locus YOR270C, strain vph1, active compounds read low 0.943 | locus YOR290C, strain snf2, active compounds read low 0.996 | locus YOR316C, strain cot1, active compounds read low 1.03 | locus YPL051W, strain arl3, active compounds read low 0.997 | locus YPL078C, strain atp4, active compounds read low 1.01 | locus YPL106C, strain sse1, active compounds read low 0.967 | locus YPL240C, strain hsp82, active compounds read low 0.99 | locus YPL256C, strain CLN2, active compounds read low 0.933 | locus YPR119W, strain clb2, active compounds read low 1.01 | locus YPR141C, strain kar3, active compounds read low 1.02 | locus YPR163C, strain tif3, active compounds read low 1.05 | locus YPR167C, strain met16, active compounds read low 1.04 | strain wtn01, active compounds read low 1.01
